Where “and” joins values, the source holds several entries; their conditions need not be identical. Equal entries are not always repeated. Out of some 5,500 compounds screened, about 2,000 (36%) were called active. Roughly 18% stayed inconclusive and do not appear here. Rule as the data show it: active = normalized growth mostly below about 0.91 (no sharp cut-off); inconclusive = no clear call, values can overlap the other calls; inactive = mostly above about 0.92. Some of the results follow.
Experiment: chemical genetic growth profiling, strain panel (AID 1159580);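 also: tested at 20 µM; growth read once vehicle control cultures reached saturation at 30 °C; 1 = growth at the plate median or of vehicle wells; lower values mean less growth of the strain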
Details: S. cerevisiae deletion strains, growth OD
[1] = locus YDL101C, strain DUN1, stronger effect = lower value
[2] = locus YHR030C, strain SLT2, stronger effect = lower value
[3] = locus YHR079C, strain IRE1, stronger effect = lower value
[4] = locus YJL095W, strain BCK1, stronger effect = lower value
[5] = locus YJR066W, strain TOR1, stronger effect = lower value
[6] = locus YLR113W, strain HOG1, stronger effect = lower value
[7] = locus YNL183C, strain NPR1, stronger effect = lower value
[8] = locus YOR061W, strain CKA2, stronger effect = lower value
[9] = locus YOR231W, strain MKK1, stronger effect = lower value
[10] = locus YPL256C, strain CLN2, stronger effect = lower value

Measured: normalized growth

NC(=NC(=O)c1ccc(Cl)cc1)c1cccs1
inactive: locus YAR019C, strain CDC15, stronger effect = lower value 0.944 | locus YBL105C, strain PKC1, stronger effect = lower value 0.964 | locus YBR135W, strain CKS1, stronger effect = lower value 0.95 | locus YBR136W, strain MEC1, stronger effect = lower value 0.949 | locus YBR160W, strain CDC28, stronger effect = lower value 0.951 | locus YDL017W, strain CDC7, stronger effect = lower value 0.964 | locus YDL028C, strain MPS1, stronger effect = lower value 0.933 | [1] 0.969 | locus YDL108W, strain KIN28, stronger effect = lower value 0.946 | locus YDL132W, strain cdc53, stronger effect = lower value 0.951 | locus YDL214C, strain PRR2, stronger effect = lower value 0.8 | locus YDR052C, strain DBF4, stronger effect = lower value 0.96 | locus YDR054C, strain cdc34, stronger effect = lower value 0.951 | locus YDR226W, strain ADK1, stronger effect = lower value 0.951 | locus YDR477W, strain SNF1, stronger effect = lower value 0.828 | locus YER123W, strain YCK3, stronger effect = lower value 0.81 | locus YER133W, strain GLC7, stronger effect = lower value 0.775 | locus YFL009W, strain cdc4, stronger effect = lower value 0.954 | locus YFL029C, strain CAK1, stronger effect = lower value 0.949 | locus YFR003C, strain YPI1, stronger effect = lower value 0.959 | locus YFR019W, strain FAB1, stronger effect = lower value 0.938 | locus YFR028C, strain CDC14, stronger effect = lower value 0.948 | locus YGR040W, strain KSS1, stronger effect = lower value 0.833 | locus YGR052W, strain FMP48, stronger effect = lower value 0.794 | locus YGR092W, strain DBF2, stronger effect = lower value 0.533 | [2] 0.902 | [3] 0.698 | locus YHR082C, strain KSP1, stronger effect = lower value 0.934 | locus YHR205W, strain SCH9, stronger effect = lower value 0.798 | locus YIL147C, strain SLN1, stronger effect = lower value 0.956 | [4] 0.795 | locus YJL128C, strain PBS2, stronger effect = lower value 0.921 | locus YJL157C, strain FAR1, stronger effect = lower value 0.833 | locus YJR016C, strain ILV3, stronger effect = lower value 0.957 | locus YJR066W, strain TOR1 (second series), stronger effect = lower value 0.904 | [5] 0.884 | locus YKL048C, strain ELM1, stronger effect = lower value 0.901 | locus YKL067W, strain YNK1, stronger effect = lower value 0.824 | locus YKL101W, strain HSL1, stronger effect = lower value 0.877 | locus YKL193C, strain SDS22, stronger effect = lower value 0.942 | locus YKL203C, strain TOR2, stronger effect = lower value 0.9 | locus YLR133W, strain CKI1, stronger effect = lower value 0.83 | locus YLR403W, strain SFP1, stronger effect = lower value 0.789 | locus YML070W, strain DAK1, stronger effect = lower value 0.774 | locus YMR001C, strain CDC5, stronger effect = lower value 0.948 | locus YMR205C, strain PFK2 (second series), stronger effect = lower value 0.836 | locus YMR277W, strain FCP1, stronger effect = lower value 0.942 | locus YNL006W, strain LST8, stronger effect = lower value 0.97 | locus YNL020C, strain ARK1, stronger effect = lower value 0.821 | locus YNL161W, strain CBK1, stronger effect = lower value 0.95 | [7] 0.721 | locus YNL207W, strain RIO2, stronger effect = lower value 0.949 | locus YNL222W, strain SSU72, stronger effect = lower value 0.957 | locus YNL307C, strain MCK1 (second series), stronger effect = lower value 0.82 | locus YOL078W, strain AVO1, stronger effect = lower value 0.944 | locus YOL136C, strain PFK27, stronger effect = lower value 0.774 | [8] 0.82 | locus YOR119C, strain RIO1, stronger effect = lower value 0.834 | [9] 0.734 | locus YOR329C, strain SCD5, stronger effect = lower value 0.949 | locus YPL031C, strain PHO85, stronger effect = lower value 0.8 | locus YPL153C, strain RAD53, stronger effect = lower value 0.844 | locus YPL204W, strain HRR25, stronger effect = lower value 0.806 | locus YPL209C, strain IPL1, stronger effect = lower value 0.955 | locus YPR025C, strain CCL1, stronger effect = lower value 0.953 | locus YPR106W, strain ISR1, stronger effect = lower value 0.932 | locus YPR111W, strain DBF20, stronger effect = lower value 0.915 | strain NNK1, stronger effect = lower value 0.932 | strain TSCII, stronger effect = lower value 0.939
active: [6] 0.607 | [10] 0.67

O=C(O)CCCO
inactive: [2] 1.05 | [3] 1.05 | [4] 1.01 | [5] 0.976 | [6] 1.02 | [7] 0.983 | [9] 1.02 | [10] 1.01

O=C(O)CCCCCCCCCCCCC1C=CCC1 (configuration not stated)
0.542 (active) and 0.952 (inactive): [4]
inactive: locus YBR229C, strain ROT2, stronger effect = lower value 1.01 | locus YCL029C, strain bik1, stronger effect = lower value 0.939 | locus YDL035C, strain GPR1, stronger effect = lower value 0.87 | [1] 0.958 | locus YDL134C, strain PPH21, stronger effect = lower value 0.93 | locus YDL185W, strain tfp1, stronger effect = lower value 1.01 | locus YDR162C, strain NBP2, stronger effect = lower value 0.911 | locus YDR318W, strain mcm21, stronger effect = lower value 0.946 | locus YDR388W, stronger effect = lower value 0.976 | locus YEL061C, strain CIN8, stronger effect = lower value 0.971 | locus YER110C, stronger effect = lower value 1.01 | locus YER167W, strain BCK2, stronger effect = lower value 1.01 | locus YGL078C, strain dbp3, stronger effect = lower value 0.973 | locus YGR135W, strain pre9, stronger effect = lower value 0.953 | locus YGR252W, strain gcn5, stronger effect = lower value 0.78 | locus YHR079C, strain IRE1 (second series), stronger effect = lower value 0.98 | [3] 0.935 | locus YHR094C, strain hxt1, stronger effect = lower value 1 | locus YHR200W, strain rpn10, stronger effect = lower value 1 | locus YIL125W, strain kgd1, stronger effect = lower value 0.99 | locus YIR030C, strain dcg1, stronger effect = lower value 0.998 | locus YJL134W, strain LCB3, stronger effect = lower value 1.02 | locus YJL168C, strain set2, stronger effect = lower value 0.999 | locus YJL187C, strain SWE1 (second series), stronger effect = lower value 0.867 | locus YJR043C, strain POL32, stronger effect = lower value 0.919 | [5] 0.931 | locus YJR075W, strain HOC1, stronger effect = lower value 0.967 | locus YKL009W, strain mrt4, stronger effect = lower value 0.972 | locus YKL068W, stronger effect = lower value 1.01 | locus YKL085W, strain MDH1 (second series), stronger effect = lower value 1.01 | locus YKL085W, strain MDH1, stronger effect = lower value 1.01 | locus YLR058C, strain SHM2, stronger effect = lower value 0.902 | locus YLR102C, strain apc9, stronger effect = lower value 0.998 | [6] 0.995 | locus YLR342W, strain FKS1 (second series), stronger effect = lower value 0.854 | locus YLR371W, strain rom2, stronger effect = lower value 0.992 | locus YML016C, strain PPZ1, stronger effect = lower value 1.03 | locus YML032C, strain rad52, stronger effect = lower value 0.977 | locus YML124C, strain tub3, stronger effect = lower value 0.998 | locus YMR078C, strain ctf18, stronger effect = lower value 1.01 | locus YMR263W, strain SAP30, stronger effect = lower value 0.915 | locus YMR307W, strain GAS1, stronger effect = lower value 1.13 | locus YNL067W, strain RPL9B, stronger effect = lower value 0.933 | [7] 0.903 | locus YNL250W, strain rad50, stronger effect = lower value 1.02 | locus YNL271C, strain bni1, stronger effect = lower value 0.976 | locus YNL298W, strain CLA4, stronger effect = lower value 0.944 | locus YNR052C, strain pop2, stronger effect = lower value 0.988 | locus YOL006C, strain TOP1, stronger effect = lower value 0.764 | locus YOL012C, strain htz1 0.57 | [8] 0.987 | locus YOR069W, strain VPS5, stronger effect = lower value 0.956 | locus YOR136W, strain idh2, stronger effect = lower value 0.976 | [9] 0.954 | locus YOR316C, strain cot1, stronger effect = lower value 0.999 | [10] 1.04 | locus YPR119W, strain clb2, stronger effect = lower value 0.993 | locus YPR141C, strain kar3, stronger effect = lower value 1.01 | locus YPR163C, strain tif3, stronger effect = lower value 0.921 | locus YPR167C, strain met16, stronger effect = lower value 0.989 | strain wtn01, stronger effect = lower value 0.908
0.311 (active) and 0.959 (inactive): [2]
active: locus YBR021W, strain FUR4, stronger effect = lower value 0.186 | locus YDL074C, strain BRE1, stronger effect = lower value 0.653 | locus YDL192W, strain arf1, stronger effect = lower value 0.82 | locus YDR101C, strain arx1, stronger effect = lower value 0.883 | locus YDR502C, strain sam2, stronger effect = lower value 0.917 | locus YER155C, strain BEM2, stronger effect = lower value 0.745 | locus YGL086W, strain mad1, stronger effect = lower value 0.853 | locus YGL248W, strain PDE1, stronger effect = lower value 0.865 | locus YHR129C, strain ARP1, stronger effect = lower value 0.885 | locus YIL066C, strain RNR3, stronger effect = lower value 0.841 | locus YIL073C, strain SPO22, stronger effect = lower value 0.604 | locus YKL190W, strain CNB1, stronger effect = lower value 0.761 | locus YKR001C, strain vps1, stronger effect = lower value 0.337 | locus YLR039C, strain RIC1, stronger effect = lower value 0.422 | locus YLR262C, strain YPT6, stronger effect = lower value 0.476 | locus YLR268W, strain sec22, stronger effect = lower value 0.812 | locus YLR330W, strain CHS5, stronger effect = lower value 0.822 | locus YLR418C, strain cdc73, stronger effect = lower value 0.632 | locus YMR223W, strain ubp8, stronger effect = lower value 0.871 | locus YNL153C, strain GIM3, stronger effect = lower value 0.808 | locus YNL233W, strain BNI4, stronger effect = lower value 0.652 | locus YNL307C, strain MCK1, stronger effect = lower value 0.585 | locus YOL147C, strain pex11, stronger effect = lower value 0.871 | locus YOR144C, strain elg1, stronger effect = lower value 0.901 | locus YOR184W, strain ser1, stronger effect = lower value 0.726
